The antibiotic and cytotoxicity screens of Wong et al. (2023)
In all, about 39,000 compounds went through this assay and about 3,300 (8.5%) were called active. This excerpt belongs to a sample that is enriched for actives.

Each compound was assayed on HepG2 (assay: cytotoxicity call (relative viability < 0.9)). Details: 10 µM.

SMILES	cytotoxicity call
C[C@H](CO)N1C[C@H](C)[C@H](CN(C)Cc2ccc(Oc3ccccc3)cc2)Oc2c(NS(=O)(=O)c3cccs3)cccc2C1=O	inactive
O=C(C[C@@H]1C=C[C@H](NS(=O)(=O)c2ccccc2F)[C@@H](CO)O1)NCCCN1CCOCC1	inactive
COc1ccc2nc3cc(Cl)ccc3c(Nc3cc(CN4CCCC4)c(O)c(CN4CCCC4)c3)c2n1.O=P(O)(O)O.O=P(O)(O)O.O=P(O)(O)O.O=P(O)(O)O	active
C[C@H](CO)N1C[C@H](C)[C@@H](CN(C)S(=O)(=O)c2cn(C)cn2)OCCCC[C@H](C)Oc2ccc(NS(C)(=O)=O)cc2C1=O	inactive
CN(C)CC(=O)N[C@H]1CC[C@@H](CCNC(=O)C2CCC2)O[C@H]1CO	inactive
C[C@@H]1CN([C@H](C)CO)C(=O)Cc2cc(NC(=O)NC3CCCCC3)ccc2O[C@H]1CN(C)Cc1ccc(-c2ccccc2)cc1	active
C[C@H]1CN([C@@H](C)CO)C(=O)c2cc(NC(=O)Cn3cnnn3)ccc2O[C@@H]1CN(C)S(C)(=O)=O	inactive
C[C@H](CO)N1C[C@H](C)[C@H](CN(C)Cc2ccc(C(F)(F)F)cc2)Oc2c(NC(=O)Nc3ccc4c(c3)OCO4)cccc2C1=O	inactive
CC(C)COC(=O)CNc1n[nH]c(=O)[nH]c1=O	inactive
CCOC(=O)CN1CCN(C=O)CC1	active
Cc1ccc(S(=O)(=O)N(C)C[C@H]2Oc3ccc(NS(C)(=O)=O)cc3CC(=O)N([C@H](C)CO)C[C@@H]2C)cc1	inactive
NCC[C@@H]1CC[C@@H](NC(=O)C2CC2)[C@H](CO)O1	inactive
C[C@H]1CCCCO[C@H](CN(C)Cc2ccc3c(c2)OCO3)[C@@H](C)CN([C@@H](C)CO)C(=O)c2cc(NC(=O)C3CCCCC3)ccc2O1	inactive
C[C@H](CO)N1C[C@H](C)[C@@H](CN(C)Cc2ccc(-c3ccccc3)cc2)Oc2ccc(NC(=O)C3CCCCC3)cc2C1=O	inactive
C[C@H](CO)N1C[C@H](C)[C@H](CN(C)S(=O)(=O)c2ccc3c(c2)OCCCO3)OCc2cnnn2CCCC1=O	inactive
O=C(CCCCC(=O)N/N=C/c1cc(I)cc(I)c1O)NO	inactive
CCOc1ccc(-n2c([C@@H](C)N(Cc3cccnc3)C(=O)Cc3ccc(OC(F)(F)F)cc3)nc3ncccc3c2=O)cc1	inactive
C[C@@H]1CN([C@H](C)CO)C(=O)c2cc(NC(=O)Nc3ccc(C(F)(F)F)cc3)ccc2O[C@@H]1CN(C)Cc1ccc2c(c1)OCO2	active
C[C@@H]1CCCCO[C@@H](CN(C)S(=O)(=O)c2ccc(Cl)cc2)[C@@H](C)CN([C@@H](C)CO)C(=O)c2cc(NS(=O)(=O)c3cccs3)ccc2O1	inactive
C=CCCC(=O)N(C)[C@H](C)[C@@H](OC(=O)[C@@H]1[C@@H]2C=C[C@]3(O2)[C@H](CN(CC=C)Cc2ccccc2)N(C(C)(C)C)C(=O)[C@@H]13)c1ccccc1	inactive
ON/C=N\c1nonc1-c1cccnc1	inactive
CC(C)NC(=O)[C@@H]1c2ccccc2C(=O)N(Cc2cc(F)cc(C(F)(F)F)c2)[C@H]1c1ccc(CO)cc1	inactive
COc1ccc(NC(=O)Nc2ccc3c(c2)C(=O)N([C@@H](C)CO)C[C@@H](C)[C@@H](CN(C)S(=O)(=O)c2c(C)noc2C)OCCCC[C@@H](C)O3)cc1	inactive
Cc1noc(C)c1NC(=O)Nc1ccc2c(c1)C(=O)N([C@@H](C)CO)C[C@H](C)[C@@H](CN(C)S(C)(=O)=O)O2	inactive
O=C(C[C@@H]1CC[C@H]2[C@@H](COC[C@@H](O)CN2Cc2cc(F)ccc2F)O1)N[C@H]1CCN(Cc2ccccc2)C1	inactive
Cc1nn(C)cc1NC(=O)C[C@H]1CC[C@H]2[C@@H](COc3ccc(NC(=O)C4CCOCC4)cc3C(=O)N2C)O1	inactive

SMILES	cytotoxicity call
CO[C@@H]1CN(C)C(=O)c2ccc(NC(=O)Nc3ccccc3F)cc2OC[C@@H](C)N(C(=O)Nc2ccccc2F)C[C@H]1C	inactive
Cc1ccc2sc(N(CCCN(C)C)C(=O)c3ccc(S(=O)(=O)N(C)Cc4ccccc4)cc3)nc2c1C	active
C[C@@H]1CN([C@H](C)CO)C(=O)c2ccccc2-c2ccccc2CO[C@H]1CN(C)C(=O)Nc1ccccc1C(F)(F)F	inactive
C[C@H](CO)N1C[C@H](C)[C@H](CN(C)C(=O)c2ccccc2)Oc2cc(C#C[C@@H](C)O)ccc2S1(=O)=O	inactive
O=C(O)c1cn2cccc(O)c2n1	inactive
CC(C)CC#Cc1cnc2c(c1)C(=O)N([C@@H](C)CO)C[C@@H](C)[C@H](CN(C)S(=O)(=O)c1ccccc1)O2	inactive
C[C@@H]1CN([C@H](C)CO)C(=O)c2cc(NC(=O)Nc3cccc4ccccc34)ccc2O[C@@H]1CN(C)Cc1ccc(-c2ccccc2)cc1	active
COc1ccc(NC(=O)Nc2ccc3c(c2)C(=O)N([C@@H](C)CO)C[C@@H](C)[C@H](CN(C)CC2CCCCC2)OCCCC[C@@H](C)O3)cc1	inactive
CNC(=O)CN(C#N)c1nc(C)cc(C)n1	inactive
CC(C)NC(=O)N(C)C[C@H]1Oc2c(NS(=O)(=O)c3ccc(F)cc3)cccc2C(=O)N([C@H](C)CO)C[C@H]1C	inactive
C[C@H](CO)N1C[C@H](C)[C@@H](CN(C)Cc2ccc(Oc3ccccc3)cc2)Oc2ccc(NC(=O)CCCN(C)C)cc2CC1=O	inactive
Cc1ccc2c(N)[nH]nc2n1	inactive
O=C1N[C@H](Cc2c[nH]c3ccccc23)COC(=O)[C@@H](Cc2ccc(F)cc2)CC=CC[C@@H]1CC(=O)N(CCO)Cc1ccccc1	inactive
C[C@H](CO)N1C[C@H](C)[C@H](CN(C)C(=O)Nc2ccc(F)cc2)OCCCC[C@H](C)Oc2ccc(NS(=O)(=O)c3ccc(F)cc3)cc2C1=O	inactive
CO[C@H]1O[C@H](CO)[C@@H](OC(=O)c2ccc(Br)cc2)[C@@H]2OC(=O)[C@@H](Cc3ccccc3)C/C=C/C[C@H](Cc3ccccc3)C(=O)O[C@@H]12	inactive
C[C@H](CO)N1C[C@H](C)[C@@H](CN(C)C(=O)Nc2ccc(C(F)(F)F)cc2)OCCCC[C@H](C)Oc2ccc(NS(=O)(=O)c3cccs3)cc2C1=O	active
CC(C)=CCCC(C)=CCO	active
Cc1cc(C(=O)O)cc(S(N)(=O)=O)c1	active
CC(=O)N1[C@@H]2c3cccc(=O)n3C[C@H]1[C@H](CO)[C@H]2C(=O)N1CCc2ccccc2C1	inactive
O=C(/C=C/c1ccc(O)c(O)c1)O[C@H]1[C@H](O)[C@@H](O)[C@H](OCCc2ccc(O)c(O)c2)O[C@@H]1CO	inactive
C[C@@H]1CN([C@H](C)CO)C(=O)c2cc(NS(=O)(=O)c3cccs3)ccc2O[C@@H](C)CCCCO[C@@H]1CN(C)C(=O)NC1CCCCC1	active
C[C@@H]1CN([C@H](C)CO)C(=O)c2cc(NC(=O)Nc3cccc4ccccc34)ccc2O[C@@H](C)CCCCO[C@H]1CN(C)Cc1ccccc1	active
CN1CCN(CCO)C(=O)C12CCN([C@H]1CCOC1)CC2	inactive
O=C1C=CC(=O)N1c1ccc(O)cc1	active
C[C@H](CO)N1C[C@H](C)[C@@H](CN(C)C(=O)Nc2ccc3c(c2)OCO3)Oc2cc(C#Cc3cccnc3)ccc2S1(=O)=O	inactive
